A selection: hits, their analogues and other compounds. The true share with any hit is near 2.1%.
Rpn11 block: Rpn11 (PSMD14) deubiquitinase inhibitors, primary screen, biochemical, fluorescence polarization, uHTS | inhibition, % at 20 µM | 360,000 compounds, 0.59% hits | human 26S proteasome, Ub4-pepOG fluorescence polarization; 20S core pre-blocked with epoxomicin | 26S proteasome non-ATPase regulatory subunit 14 (Homo sapiens), O00487;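 active = inhibition at 20 µM, scaled to each plate's controls, above about 33%, limit read from the data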
HNF4A DNA FP: change in binding of human HNF4A to DNA, primary screen, biochemical, fluorescence polarization, FITC-DNA | Hepatocyte nuclear factor 4-alpha (Homo sapiens), P41235 | activity change, % at 10 µM | 360,000 compounds, 0.3% hits | 1 h | AID 1224865, 2016; in the data active = activity change above about 30%, passing the limit was not always enough
Target sequence (P41235 whole entry, looked up): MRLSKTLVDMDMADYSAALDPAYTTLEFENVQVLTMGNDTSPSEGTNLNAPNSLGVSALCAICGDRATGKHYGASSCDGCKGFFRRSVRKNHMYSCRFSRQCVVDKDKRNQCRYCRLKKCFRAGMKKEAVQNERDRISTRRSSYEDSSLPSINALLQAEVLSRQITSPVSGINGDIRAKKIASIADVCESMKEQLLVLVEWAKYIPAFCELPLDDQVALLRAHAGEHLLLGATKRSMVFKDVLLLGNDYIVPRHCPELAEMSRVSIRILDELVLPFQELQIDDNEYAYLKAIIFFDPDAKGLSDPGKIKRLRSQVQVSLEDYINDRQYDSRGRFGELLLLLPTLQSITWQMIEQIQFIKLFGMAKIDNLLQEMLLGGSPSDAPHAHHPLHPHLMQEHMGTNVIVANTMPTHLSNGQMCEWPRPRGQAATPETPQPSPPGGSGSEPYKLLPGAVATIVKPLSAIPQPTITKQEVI
Myeloid diff 2: induction of myeloid progenitor differentiation, primary screen, cell-based, flow cytometry, MLPCN library; ER-HoxA9 myeloid progenitors, lysozyme-GFP differentiation; AID 624256, 2012; calls only at 10 µM; 360,000 compounds, 1% hits;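 active = normalized GFP-positive differentiation at or above the plate's own cutoff, the solvent-only control mean plus 3 SD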;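 note: cells exposed to compound for four days before flow analysis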
TPT1 inhibitor: Candida albicans TPT1 enzyme inhibitors, primary screen, biochemical, fluorescence polarization; tRNA 2'-phosphotransferase TPT1 (Candida albicans SC5314); inhibition, % at 5 µM; AID 1962, 2009; recombinant caTPT1, FP RNA substrate dephosphorylation; 300,000 compounds, 0.81% hits;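 active = inhibition above the mean of all tested compounds plus 3 SD, set per screening campaign, cut at about 24% in these data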
caTPT1 confirm: Candida albicans TPT1 inhibitors, confirmation, biochemical, fluorescence polarization, triplicate | shares compounds with TPT1 inhibitor | inhibition, % at 5 µM | 2,400 compounds, 74% hits | recombinant caTPT1, RNase T1 coupled;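 active = inhibition above the primary screen limit, the mean inhibition of all tested compounds plus 3 SD, cut at about 25% in these data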
RNase T1 counter: RNase T1 inhibitors, counter-screen for TPT1 inhibitor project, biochemical, fluorescence polarization | shares compounds with TPT1 inhibitor | RNase T1 cleavage, 1536-well | inhibition, % at 5 µM | 2,400 compounds, 83% hits | AID 2153, 2009;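 active = inhibition above the solvent-only control well mean plus 3 SD, limit set per screening run, cut at about 23% in these data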;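 note: inhibitors block cleavage so intact labeled substrate keeps polarization high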
Target sequence (P00651 whole entry, looked up): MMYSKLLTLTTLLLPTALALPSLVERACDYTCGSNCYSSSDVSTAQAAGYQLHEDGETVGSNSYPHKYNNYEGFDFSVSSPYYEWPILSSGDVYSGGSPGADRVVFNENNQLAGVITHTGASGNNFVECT
Rpn11 confirm: Rpn11 (PSMD14) deubiquitinase inhibitors, confirmation, biochemical, fluorescence polarization, single concentration; shares compounds with Rpn11 block; purified human 26S proteasome, Ub4-pepOG fluorescence polarization; proteasome pretreated with epoxomicin; inhibition, % at 20 µM; 1,900 compounds, 29% hits; AID 602318, 2012
MMP-2 inh: MMP-2 enzyme inhibition, confirmation, counter-screen for RPN11 inhibitor project, biochemical, fluorescence, single concentration; shares compounds with Rpn11 block; inhibition, % at 20 µM; 1,900 compounds, 4% hits; AID 602330, 2012; recombinant MMP-2, FRET peptide cleavage fluorescence;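 note: human MMP-2 activated beforehand with APMA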
Thrombin inh: bovine thrombin protease inhibition, confirmation, counter-screen for Rpn11 inhibitor project, biochemical, fluorescence polarization, single concentration; shares compounds with Rpn11 block; bovine thrombin cleavage of Ub4-pepOG; inhibition, % at 20 µM; 1,900 compounds, 13% hits;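 active = mean inhibition at least 40% at 20 µM, or signal 3 deviations below plate average, so some actives read negative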
Myeloid diff: inducers of myeloid progenitor differentiation, confirmation, cell-based, GFP/Mac1 flow cytometry, cherry pick 01; shares compounds with Myeloid diff 2; ER-HoxA9 myeloid progenitors, GFP/Mac1 double-positive flow; calls only; 2,300 compounds, 2% hits;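 active = share of green or green-and-red cells above 9 and 9% in run 1 or 4 and 3% in run 2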
GFP autofluor: counter-screen for myeloid differentiation promoters: compound fluorescence. shares compounds with Myeloid diff 2. ER-HoxA9 myeloid progenitors, no estrogen, GFP autofluorescence flow cytometry; vehicle wells 0%, positive control 100%. fluorescence response, % (concentration not given with the values). 2,300 compounds, 7.4% hits. AID 651707;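 active = over 5% cells positive for green fluorescent reporter, or over 2% positive for both it and APC stain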
Each line names hits and unclear results; the compound was inactive in the other large screens (follow-up assays come after a bar, where shown); ! = not confirmed by another sample. Cut-off read from the data, not from the text of the source, unless noted: active = inhibition above about 40%; inactive = the rest.

Cc1ccccc1C(=O)N1CCC(C(=O)Nc2cccc(S(=O)(=O)N3CCCCC3)c2)CC1	none (no result: TPT1 inhibitor)
CCOc1ccc(N(CC)S(=O)(=O)c2ccc3c(c2)n(C)c(=O)c(=O)n3C)cc1	none
O=C1/C(=C\c2ccco2)CCC/C1=C\c1ccco1	Myeloid diff 2 active, TPT1 inhibitor 55 (not shown: Rpn11 block) | caTPT1 confirm 65 | RNase T1 counter 72 | Myeloid diff inactive | GFP autofluor 37
CCCCNC(=O)c1ccccc1SCc1c(C)noc1C	none (no result: Myeloid diff 2)
COc1cc(/C=C2\SC(=O)N(CC(=O)Nc3ccccc3F)C2=O)cc(Cl)c1O	TPT1 inhibitor 67 | caTPT1 confirm 81 | RNase T1 counter 68 | Myeloid diff inactive | GFP autofluor inactive
CCCn1c(NC(=O)CCS(=O)(=O)c2ccc(C)cc2)nc2ccccc21	Myeloid diff 2 active, TPT1 inhibitor 46 | caTPT1 confirm 58 | RNase T1 counter 68 | Myeloid diff inactive | GFP autofluor 27
CN1C[C@@H]2[C@@H]3C(=O)N(Cc4ccccc4)C(=O)[C@@H]3[C@](C)(C1=O)N2C(=O)c1ccc(Cl)cc1	none (no result: TPT1 inhibitor)
CC(=O)NC/C(C)=N\Nc1ccc([N+](=O)[O-])cc1	Myeloid diff 2 active, TPT1 inhibitor 32 | caTPT1 confirm 43 | RNase T1 counter 55 | Myeloid diff inactive | GFP autofluor 49
Cc1ccc2nc(NC(=O)CSCC(=O)OCC(=O)c3ccccc3)sc2c1	Myeloid diff 2 active, TPT1 inhibitor 30 | caTPT1 confirm inactive | RNase T1 counter inactive | Myeloid diff inactive | GFP autofluor inactive
O=[N+]([O-])c1cccc(/C=C/c2nc(C=Nc3ccc4ccccc4c3)c(O)o2)c1	Myeloid diff 2 active, TPT1 inhibitor 33 | caTPT1 confirm inactive | RNase T1 counter 28 | Myeloid diff inactive | GFP autofluor 5.7
Cc1ccc(NC(=O)CN(C)C(=O)c2cc(-c3ccco3)nc3ccccc23)cc1	TPT1 inhibitor 25 | caTPT1 confirm inactive | RNase T1 counter inactive | Myeloid diff inactive | GFP autofluor inactive
COc1ccccc1NS(=O)(=O)c1cc([N+](=O)[O-])ccc1N/N=C/c1c[nH]c2ccccc12	Rpn11 block 47, HNF4A DNA FP 72, Myeloid diff 2 active, TPT1 inhibitor 129 | caTPT1 confirm 106 | RNase T1 counter 107 | Rpn11 confirm inactive | MMP-2 inh inactive | Thrombin inh inactive | Myeloid diff inactive | GFP autofluor 46
COc1cc(CSc2nnnn2-c2ccc(C)cc2)cc(OC)c1OC	none | Myeloid diff inactive | GFP autofluor inactive
COC(=O)CCCCCN1C(=O)NC(c2ccccc2)C(C(=O)OCc2ccccc2)=C1C (stereo not given)	none | Myeloid diff inactive | GFP autofluor inactive
O=C1S/C(=C\c2ccc(N3CCOCC3)o2)C(=O)N1c1ccccc1	Myeloid diff 2 active, TPT1 inhibitor active (not shown: Rpn11 block) | caTPT1 confirm 185 | RNase T1 counter 166 | Myeloid diff inactive | GFP autofluor 9.6
O=C(Nc1nccs1)c1ccc(-c2ccc([N+](=O)[O-])cc2)o1	Rpn11 block 73, Myeloid diff 2 active, TPT1 inhibitor 37 | caTPT1 confirm 34 | RNase T1 counter 48 | Rpn11 confirm inactive | MMP-2 inh inactive | Thrombin inh active | Myeloid diff inactive | GFP autofluor inactive
Cc1cccn2c(=O)c(/C=C3\SC(=S)NC3=O)c(NCCCN3CCOCC3)nc12	HNF4A DNA FP 109, Myeloid diff 2 active, TPT1 inhibitor 121 (not shown: Rpn11 block) | caTPT1 confirm 122 | RNase T1 counter 120 | Myeloid diff inactive | GFP autofluor inactive
O=c1c2ccccc2c(/C=N/NS(=O)(=O)c2ccccc2)c(O)n1-c1ccccn1	TPT1 inhibitor 106 (not shown: Rpn11 block) | caTPT1 confirm 62 | RNase T1 counter 78 | Myeloid diff inactive | GFP autofluor inactive
COc1ccc2nc(N3C(=O)/C(=C/c4ccccc4)NC3=S)sc2c1	TPT1 inhibitor 111 (not shown: Rpn11 block) | caTPT1 confirm 115 | RNase T1 counter 119 | Myeloid diff inactive | GFP autofluor 7.0
Cc1ccc(Nc2c(-c3ccccn3)nc3cc(C)ccn23)cc1	none | Myeloid diff inactive | GFP autofluor inactive
COc1ccc(Cc2nc3ccc(C(=O)NC(C)C)cc3o2)cc1	none | Myeloid diff inactive | GFP autofluor inactive
CCC(=O)Nc1cccc(NC(=O)c2ccccc2Cl)c1	none | Myeloid diff inactive | GFP autofluor inactive
COc1cccc(Oc2c(C)oc3c(CN4CCCC4)c(O)ccc3c2=O)c1	none | Myeloid diff inactive | GFP autofluor inactive
CCOC(=O)/C(C#N)=C\c1ccc(OC)c(OC)c1	none
N=C(N)SCc1nc2ccccc2c(=O)n1-c1ccccc1	Myeloid diff 2 active!, TPT1 inhibitor 26! | caTPT1 confirm 28 | RNase T1 counter 37 | Myeloid diff inactive | GFP autofluor inactive
O=C(O)c1ccc(Cl)c(S(=O)(=O)Nc2ccc(OCc3ccccc3)cc2)c1	none | Myeloid diff inactive | GFP autofluor inactive
COc1ccc(-c2nc3ccccc3n(CC(C)C)c2=O)cc1	none (no result: Rpn11 block, TPT1 inhibitor)
CCN(CC)C(=O)CSc1nnc(-c2ccco2)o1	none
CCOC(=O)c1c(NC(=O)C(C)Sc2cccc[n+]2[O-])sc2c1CCN(Cc1ccccc1)C2 (stereo not given)	Myeloid diff 2 active, TPT1 inhibitor 71 | caTPT1 confirm 77 | RNase T1 counter 86 | Myeloid diff inactive | GFP autofluor inactive
COc1ccc2[nH]c(C)c(CCN(Cc3cccs3)C(=S)Nc3ccccc3)c2c1	none
CC1=Nc2ccc3ccccc3c2C1(C)C	Myeloid diff 2 active, TPT1 inhibitor 85 (not shown: Rpn11 block) | caTPT1 confirm 44 | RNase T1 counter 55 | Myeloid diff inactive | GFP autofluor inactive

From PubChem BioAssay
